# Measurements reported in PubChem BioAssay (NCI).
# The panel holds about 83,000 compounds, 20% with a hit somewhere; the sample as a whole holds those more often.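 Cells were grown in 96-well plates and exposed to the test compound at a single concentration for 48 hours; results are reported as percent growth, with values below 10 considered active.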 Activity calls are given as the source filed them.
# System: HL-60(TB) leukemia
# Assay: NCI-60 one-dose screen, 48 h (100 = growth as untreated, 0 = no growth, -100 = all killed)
# Conditions: 10 µM unless noted
row,Structure (SMILES),growth
1,CCOC(=O)c1c(NC(=O)c2cccc(C(F)(F)F)c2)sc2c1CCC(=O)C2,37.7% (inactive)
2,CC[C@H](CO)Nc1ccc2ncc(C#Cc3cncc(C(=O)Nc4ccc(CN5CCN(C)CC5)c(C(F)(F)F)c4)c3)n2n1,-46.3% (active)
3,CN(C)c1cccc2c(S(=O)(=O)Nc3cccc(-c4csc(NC(=O)CCCCCN5CCN(CCO)CC5)n4)c3)cccc12,74.8% (inactive)
4,O=c1oc2ccc(-c3ccc(F)cc3F)cc2c(=O)n1-c1ccc(F)c(F)c1,-18.9% (active)
5,O=c1/c(=C\c2ccc(-c3ccccc3)o2)sc2nc(-c3ccccc3)nn12,107% (inactive)
6,O=C(NNc1nc2cc(F)ccc2n2c(CO)ccc12)c1cnccn1,-27.4% (active)
7,CC1CCc2c(sc3nc(SCC(=O)N/N=C/c4ccc(Cl)cc4)n(-c4ccccc4)c(=O)c23)C1 (stereo not drawn),107% (inactive)
8,CN(C)c1ncc(/C=C2\SC(=S)N(Cc3ccccc3Cl)C2=O)s1,94% (inactive)
9,[Cl][Ru].c1ccc(-c2cccc(-c3ccccn3)n2)nc1.c1ccc(-c2ccnc3c2ccc2c(-c4ccccc4)ccnc23)cc1,-10.5% (active)
10,O=C1Nc2ccc(F)cc2/C1=C\C(=O)c1ccc(NS(=O)(=O)c2ccccc2)cc1,33.1% (inactive)
11,Cc1ccc(-c2nc(C(Cl)Cl)nc3cc(-c4ccccc4)nn23)cc1,-12% (active)
12,CN(Cc1ccccc1)S(=O)(=O)/N=C1\NC(=O)NC1=C(Cl)Cl,-29.8% (active)
13,Oc1c(Cl)cc(Cl)c2ccc(CN3CCCCC3)nc12,32.9% (inactive)
